The source of these data is PubChem BioAssay (NCATS).

Results filed as inconclusive are left out. Calls of active or inactive are those of the source. Unless noted, the call rests on the fitted dose curve; in most records, active means well fitted curve in the direction sought with a large enough effect; inconclusive means small, poorly fitted or top-dose-only effect, or another doubt; inactive means no such curve, though single readings can be large; an effect the other way counts as inactive or inconclusive. Peptide text beside a SMILES is read from it.

Assay [1] concerns the target Cytochrome P450 3A4 (Homo sapiens) (UniProt P08684). Put plainly: qHTS Assay for Inhibitors and Substrates of Cytochrome P450 3A4 (AID 884). Further: on the % scale 0 is the no-effect control and ±100 the full control effect; nearly all actives have a fitted effect of over 50% in size. The gist of the method:
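Luminescent readout of luciferin produced by CYP3A4 (20 nM) dealkylation of Luciferin-PPXE, 25 uM (its KM). NADPH-driven reaction ran 60 min at RT after 10 min compound preincubation; data scaled to 57 uM ketoconazole as 100% inhibition.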
For orientation: Quantitative high-throughput screening tests each substance at several concentrations.

Assay [2] can be described thus: Confirmation and Secondary Assay for Modulators of Hemoglobin Beta Chain Splicing at IVS2 654 locus (AID 910).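 Further: HeLa cells stably carrying EGFP split by mutant beta-globin IVS2-654 intron; per-well total GFP intensity by laser scanning cytometry after 2-day treatment; % of control where 0% means no effect.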 The method, boiled down: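 Readout: per-well total peak green fluorescence (488 nm ex, 500–520 nm em) from objects 5–250 µm, reflecting correct splicing of an EGFP-654 reporter. Compounds were applied for 2 days at 37 °C to overnight-plated HeLa EGFP-654 cells; controls were DMSO and 500 nM IVS2-654 PNA.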

The nature of assay [3]: Confirmation and Secondary Assay for Modulators of Hemoglobin Beta Chain Splicing at IVS2 705 locus (AID 930).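 Further: HeLa cells stably expressing the EGFP-705 splicing reporter; % of control where 0% means no effect.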 The gist of the method: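 HeLa cells stably carrying EGFP interrupted by mutant beta-globin IVS2-705 intron (CMV-driven) were seeded at 500 cells/well, treated next day with compound for 2 days at 37C; corrected splicing restores EGFP, read as total peak GFP intensity per well.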

Assay [4] can be described thus: qHTS Assay for Lipid Storage Modulators (AID 1519; calls by dose curve; on activity change, negative = inhibition: on the % scale 0 is the no-effect control and ±100 the full control effect). The settings on record: Drosophila S3 cells, BODIPY lipid droplet/cell ratio, laser cytometry, cells loaded with oleic acid; for activity change, negative = inhibition: at 57.5 µM (top of the series). The method, boiled down:
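Cells seeded at 5,000 per well were treated with compounds over a concentration series and loaded with oleic acid (400 uM, as added). Lipid droplet fluorescence (488 nm excitation, 500-530 nm channel) was read by laser-scanning cytometry and normalized to 20 uM Triacsin C.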

For assay [5], the target named is Ubiquitin carboxyl-terminal hydrolase 1 (Homo sapiens) (UniProt O94782). Put plainly: Inhibitors of USP1/UAF1: Pilot qHTS (AID 504865).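 Further: rhodamine fluorescence freed from ubiquitin-rhodamine substrate followed over time; top concentration of the series differs between compounds; on the % scale 0 is the no-effect control and ±100 the full control effect; nearly all actives have a fitted effect of over 35% in size.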 The gist of the method: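 Kinetic fluorescence assay: 1nM USP1/UAF1, 15 min compound preincubation, then 150nM Ub-Rho; 480/540 nm.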
Sequence of Ubiquitin carboxyl-terminal hydrolase 1 (Homo sapiens) (O94782 whole entry, looked up): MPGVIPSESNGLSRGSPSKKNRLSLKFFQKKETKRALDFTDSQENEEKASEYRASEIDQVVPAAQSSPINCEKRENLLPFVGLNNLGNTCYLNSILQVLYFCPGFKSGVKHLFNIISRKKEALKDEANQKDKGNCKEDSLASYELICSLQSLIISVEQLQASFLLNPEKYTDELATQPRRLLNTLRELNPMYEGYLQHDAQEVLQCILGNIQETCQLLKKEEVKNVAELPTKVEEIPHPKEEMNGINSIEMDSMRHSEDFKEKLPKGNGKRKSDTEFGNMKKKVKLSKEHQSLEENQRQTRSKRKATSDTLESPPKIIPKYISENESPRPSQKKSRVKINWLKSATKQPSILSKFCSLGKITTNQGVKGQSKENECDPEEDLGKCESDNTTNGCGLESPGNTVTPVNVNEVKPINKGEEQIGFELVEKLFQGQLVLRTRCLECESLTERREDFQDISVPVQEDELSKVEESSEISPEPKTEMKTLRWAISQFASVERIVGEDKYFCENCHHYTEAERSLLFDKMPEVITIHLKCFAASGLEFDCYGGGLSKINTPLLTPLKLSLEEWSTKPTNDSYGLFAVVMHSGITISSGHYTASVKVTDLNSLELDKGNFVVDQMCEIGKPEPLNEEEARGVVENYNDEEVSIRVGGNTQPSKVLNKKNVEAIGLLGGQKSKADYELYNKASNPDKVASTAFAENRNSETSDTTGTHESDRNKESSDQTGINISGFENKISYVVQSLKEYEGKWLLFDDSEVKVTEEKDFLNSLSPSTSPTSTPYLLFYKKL
[6] abbreviates: measured here: cell count channel max response.
[7] abbreviates: measured here: lipid channel max response.

Sequence of Cytochrome P450 3A4 (Homo sapiens) (P08684 whole entry, looked up): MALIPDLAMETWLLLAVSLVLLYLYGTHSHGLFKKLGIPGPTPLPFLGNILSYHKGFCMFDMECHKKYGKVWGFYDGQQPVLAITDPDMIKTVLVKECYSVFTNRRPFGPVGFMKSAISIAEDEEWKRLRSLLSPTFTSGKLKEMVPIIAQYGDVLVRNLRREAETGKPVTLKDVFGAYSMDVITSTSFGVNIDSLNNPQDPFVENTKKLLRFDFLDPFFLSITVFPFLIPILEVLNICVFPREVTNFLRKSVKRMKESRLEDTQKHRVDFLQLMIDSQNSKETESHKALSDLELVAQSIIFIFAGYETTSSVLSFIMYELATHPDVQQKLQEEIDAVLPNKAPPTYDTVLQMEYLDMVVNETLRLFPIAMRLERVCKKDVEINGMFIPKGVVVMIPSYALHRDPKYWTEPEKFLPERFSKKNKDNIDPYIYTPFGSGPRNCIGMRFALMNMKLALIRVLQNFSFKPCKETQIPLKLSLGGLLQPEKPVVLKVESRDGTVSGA

Take `COc1ccc(-c2cc(=O)c3c(O)c(OC)c(OC)c(OC)c3o2)cc1`: the Potency entry in assay [1], in assay [2], in assay [3] and in assay [5] was “inactive” in each case. For the same compound, in assay [4], the activity change, negative = inhibition is 5.49% (inactive). Besides, the max response in assay [4] (setting [6]) turned out to be 14.3%; in assay [4] (setting [7]), 20.3%.
In the case of `CC(=O)NC(CC(=O)O)C(=O)NC(CCC(=O)O)C(=O)O` (stereo not drawn) (Ac-Asp-Glu-OH; configuration not given here), the Potency result in assay [1], in assay [2], in assay [3] and in assay [5] was “inactive” each time. Also, in assay [4], the activity change, negative = inhibition is 4.52% (inactive). In addition, the max response came to 12.9% in assay [4] (setting [6]) and 18.5% in assay [4] (setting [7]).
As to `CCCCCCCCCCCCCc1ccco1`, the Potency result in assay [1], in assay [2], in assay [3] and in assay [5] was “inactive” each time. The activity change, negative = inhibition in assay [4] is 1.58% (inactive). Also, the results for the max response in assay [4] (setting [6]) and in assay [4] (setting [7]) were -6.07% and 3.51%, respectively.
Take `OCC1OC(n2cnc3c(Cl)nc(Cl)nc32)C(O)C1O` (configuration not stated): the Potency entry in assay [1], in assay [2], in assay [3] and in assay [5] was “inactive” in each case. Moreover, in assay [4], the activity change, negative = inhibition is 6.74% (inactive). The max response in assay [4] (setting [6]) came out at 16.5%; in assay [4] (setting [7]), 22.9%.
Consider `CC(=O)OC1CC[C@]2(C)C(=CCC3C4CCC(C(C)CCCC(C)C)[C@]4(C)CCC32)C1` (some centres not stated), for which the Potency entry in assay [1], in assay [2], in assay [3] and in assay [5] was “inactive” each time. The activity change, negative = inhibition in assay [4] is 5.26% (inactive). In addition, the max response was 9.32% in assay [4] (setting [6]) and 13.2% in assay [4] (setting [7]).
In the case of `COc1ccc(C2OC3C(CO)OC(n4cnc5c(=O)[nH]c(N)nc54)C3O2)cc1` (configuration not stated), the Potency result in assay [1], in assay [2], in assay [3] and in assay [5] was “inactive” throughout. The activity change, negative = inhibition in assay [4] is 1.28% (inactive). In addition, the results for the max response in assay [4] (setting [6]) and in assay [4] (setting [7]) were 11.1% and 13.1%, respectively.
As for `COc1ccc(/C=C/c2cc(O)cc(O[C@H]3OC(CO)C(O)C(O)C3O)c2)cc1` (some centres not stated), the Potency entry in assay [1], in assay [2], in assay [3] and in assay [5] was “inactive” throughout. Further, the activity change, negative = inhibition in assay [4] was 8.33% (inactive). Also, the values for the max response in assay [4] (setting [6]) and in assay [4] (setting [7]) were 12.8% and 23%, respectively.
`CC(C)(O)CCC(O)[C@@](C)(O)C1CC[C@]2(O)C3=CC(=O)C4CC(O)C(O)C[C@]4(C)C3CC[C@]12C` (some centres not stated): the Potency entry in assay [1], in assay [2], in assay [3] and in assay [5] was “inactive” each time. For the same compound, the activity change, negative = inhibition in assay [4] was 2.72% (inactive). Besides, the max response was -2.83% in assay [4] (setting [6]) and 0.37% in assay [4] (setting [7]).
`CC(C(=O)O)C1CCC2C3CC=C4CC(O)CC[C@@]4(C)C3CC[C@]12C` (some centres not stated): the Potency entry in assay [1], in assay [2], in assay [3] and in assay [5] was “inactive” each time. Moreover, in assay [4], the activity change, negative = inhibition was 4.4% (inactive). The figures for the max response in assay [4] (setting [6]) and in assay [4] (setting [7]) were 6.91% and 12.2%, respectively.
With `NC(=O)NCC(N)C(=O)O` (configuration not stated), the Potency result in assay [1], in assay [2], in assay [3] and in assay [5] was “inactive” each time. Besides, the activity change, negative = inhibition in assay [4] was 2.49% (inactive). Besides, the figures for the max response in assay [4] (setting [6]) and in assay [4] (setting [7]) were 3.72% and 6.05%, respectively.
As for `COc1ccc(-c2coc3c(OC)c(OC)cc(OC)c3c2=O)cc1`, the Potency entry in assay [1], in assay [2], in assay [3] and in assay [5] was “inactive” in each case. The activity change, negative = inhibition in assay [4] was 12.7% (inactive). For the same compound, the max response was 16.4% in assay [4] (setting [6]) and 29.7% in assay [4] (setting [7]).
With `Cn1nnnc1SCC1=C(C(=O)O)N2C(=O)C(NC(=O)C(OC=O)c3ccccc3)C2SC1` (configuration not stated), the Potency result in assay [1], in assay [2], in assay [3] and in assay [5] was “inactive” each time. Also, the activity change, negative = inhibition in assay [4] is 4.18% (inactive). Also, the max response in assay [4] (setting [6]) stood at 15%; in assay [4] (setting [7]), 24.5%.
As to `C[C@]12CCC3c4ccc(O)cc4CCC3C1CC(O)C2O` (some centres not stated), the Potency entry in assay [1], in assay [2], in assay [3] and in assay [5] was “inactive” in each case. In addition, the activity change, negative = inhibition in assay [4] is -4.9% (inactive). Besides, the max response stood at 6.91% in assay [4] (setting [6]) and 3.96% in assay [4] (setting [7]).
For the compound `CC1CCC(C(C)C)[C@H](O)C1` (some centres not stated), the Potency entry in assay [1], in assay [2], in assay [3] and in assay [5] was “inactive” throughout. In addition, in assay [4], the activity change, negative = inhibition is 8.01% (inactive). For the same compound, the values for the max response in assay [4] (setting [6]) and in assay [4] (setting [7]) were -2.41% and -1.46%, respectively.
Take `COc1cccc2c1CCC1=CC(=O)CC[C@@]12C`: the Potency result in assay [1], in assay [2], in assay [3] and in assay [5] was “inactive” throughout. Besides, the activity change, negative = inhibition in assay [4] is 11.4% (inactive). The max response was 2.03% in assay [4] (setting [6]) and 15.6% in assay [4] (setting [7]).
For `Nc1ncnc2c1nc(Cl)n2C1OC(CO)C(O)C1O` (configuration not stated), the Potency result in assay [1], in assay [2], in assay [3] and in assay [5] was “inactive” throughout. Besides, in assay [4], the activity change, negative = inhibition is 3.24% (inactive). The max response in assay [4] (setting [6]) turned out to be 5.55%; in assay [4] (setting [7]), 12.1%.
As to `CCOc1ccc(C(=O)c2ccc(OC)c(O)c2O)cc1`, the Potency entry in assay [1], in assay [2], in assay [3] and in assay [5] was “inactive” in each case. In addition, the activity change, negative = inhibition in assay [4] is 7.45% (inactive). Further, the results for the max response in assay [4] (setting [6]) and in assay [4] (setting [7]) were 6.67% and 16.2%, respectively.
As for `COc1c(O)cc2c(c1O)C1OC(CO)C(O)[C@H](O)[C@H]1OC2=O` (some centres not stated), the Potency result in assay [1], in assay [2], in assay [3] and in assay [5] was “inactive” each time. For the same compound, the activity change, negative = inhibition in assay [4] was 6.03% (inactive). In addition, the max response in assay [4] (setting [6]) came out at 7.39%; in assay [4] (setting [7]), 14.2%.
For the compound `C=C(C)C1CC[C@]2(CO)CC[C@@]3(C)[C@H](CCC4[C@@]5(C)CCC(O)C(C)(C)C5CC[C@@]43C)C12` (some centres not stated), the Potency result in assay [1], in assay [2], in assay [3] and in assay [5] was “inactive” each time. For the same compound, the activity change, negative = inhibition in assay [4] was -2.93% (inactive). In addition, the results for the max response in assay [4] (setting [6]) and in assay [4] (setting [7]) were -9.58% and -12.7%, respectively.
For `Nc1ncnc2c1nc(Br)n2C1CC(O)C(CO)O1` (configuration not stated), the Potency entry in assay [1], in assay [2], in assay [3] and in assay [5] was “inactive” throughout. The activity change, negative = inhibition in assay [4] was 2.34% (inactive). For the same compound, the max response amounted to 9.06% in assay [4] (setting [6]) and 11.8% in assay [4] (setting [7]).
Consider `OCC1OC(n2cnc3c(NCc4ccco4)ncnc32)C(O)C1O` (configuration not stated), for which the Potency entry in assay [1], in assay [2], in assay [3] and in assay [5] was “inactive” in each case. In addition, in assay [4], the activity change, negative = inhibition was -0.247% (inactive). Moreover, the max response is -4.44% in assay [4] (setting [6]) and -3.92% in assay [4] (setting [7]).
